Assay results: the supplement of paper PMC6555819

The sequences below were run on VDR:RXRa (NR concentration 270 nM, RXRa partner concentration 90 nM) (assay: PBM binding z-score (relative to random genomic background probes); higher = stronger binding; sequences stand for … in GC…GCGATTGACAGCGTAGAATGAAGG).
Method: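 Protein-binding microarray (Agilent 4x180K custom design, double-stranded 60-nt probes: 5' GC cap, 34-nt variable region, 24-nt constant primer region; full probe sequence given). Purified or IVT nuclear receptor:RXRα heterodimers (3:1 NR:RXRα, mostly 270:90 nM) or homodimers were incubated for 1 h in PBS with 2% milk and no ligand, then detected with Alexa488 antibodies. Fluorescence from o1-orientation probes (~5 replicates averaged) was converted to z-scores against 500 random hg19 background probes. Variable regions are seed direct-repeat (DR0–DR5) sites, all their single-nucleotide variants and half-site ablations.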

Question: With TTACCAAGGTAAAAGGTCGTTGATGCACGCCTTG as the sequence, how does the PBM binding z-score read?
Answer: 2.6

Question: CTAACTAGGTCACCAGGACAGTGAAGAGGTTGGA was tested. Which PBM binding z-score did it give?
Answer: 2.06

Question: For CGAACTAGGTCAAAGGACAGTGAAAGGCGACGTA, which PBM binding z-score is on record?
Answer: 1.32

Question: CCTACTGGGCCAAAGGCCATTGATTCCAATGCTC was tested. Which PBM binding z-score did it give?
Answer: -0.327

Question: ATATGTAGGTTAGTGTCATTCAGAAAGTAGGGAA was tested. Which PBM binding z-score did it give?
Answer: 1.04

Question: How did the PBM binding z-score turn out when CTTTGTAGGTTAAGGGGGTCATTCAGTTTGAAAG was run?
Answer: 7.48

Question: CGTGCAAGGTCAGAGAGGTCAGTGAATGCCGAGT was tested. Which PBM binding z-score did it give?
Answer: 7.22

Question: With CCTTACGGGTCACTCCAGGTTCTAGCATCGGAGT as the sequence, how does the PBM binding z-score read?
Answer: 3.59

Question: Which PBM binding z-score does the source give for CAAACTAGGTCACAGAGGTCAAAGTTCGTGCGTA here?
Answer: 8.36

Question: Which PBM binding z-score does the source give for ATCTGTAGGTTAGGGTCATTCAGAAAGTAGGGAA here?
Answer: 4.35

Question: How did the PBM binding z-score turn out when TCCAGTAGGTTACGGGGGCATTCAGGGATGAAGA was run?
Answer: 4.04

Question: Which PBM binding z-score does the source give for TCATATAGGTTAAGGTGAAAGTCGAACGATATGA here?
Answer: 0.985

Question: Which PBM binding z-score does the source give for ACTAGTAGGCCAAGGGTCACTCAAGATTAGTCCG here?
Answer: 2.93

Question: Which PBM binding z-score does the source give for CATACAGGGTCCGCTAGGCCAGAGTAGGGACGGC here?
Answer: -0.537

Question: For AGTCAAAGTTCATCTTGGTAACGTAAGATATGCT, which PBM binding z-score is on record?
Answer: 4.41

Question: For ATCGAAAGGTCGTCGAGGTGAGTATACACCGTTT, which PBM binding z-score is on record?
Answer: 5.7

Question: How did the PBM binding z-score turn out when CCTAGTAGGTTACGAGGGGGCATTCAGTGCGAAT was run?
Answer: 5.12

Question: With ATATGTAGGTTAGGGTCAATCAGAAAGTAGGGAA as the sequence, how does the PBM binding z-score read?
Answer: 3.8

Question: Which PBM binding z-score does the source give for GCTCGGGGGACAAGGTCAGAGCTTTGTCCGTAGA here?
Answer: 3.07

Question: How did the PBM binding z-score turn out when TCGAGTAGGTTACAGGGGCATTCAGGGATGAAGA was run?
Answer: 1.67

Question: Which PBM binding z-score does the source give for ACTAGCAGGCCAAAGGTCACTCAAGATTAGTCCG here?
Answer: 4.05

Question: How did the PBM binding z-score turn out when ATCTGTAGGTTATCGGGTCATTCAGTTTGCGCAT was run?
Answer: 5.17

Question: How did the PBM binding z-score turn out when CCTGCTAGGTCAAGGGTCAGCTAAAGCAGCTCGC was run?
Answer: 4.17

Question: How did the PBM binding z-score turn out when ACTAGTTGGTCACCTGAGGTCACACACAATTCGG was run?
Answer: 5.23

Question: How did the PBM binding z-score turn out when CTCGAAAGGTCGGTTGAGGTGAGTAAACGGATAA was run?
Answer: 2.11

Question: Which PBM binding z-score does the source give for CAAACTAGGTCAAAGGTCAGAGTCGAGCCAACCA here?
Answer: 5.78

Question: How did the PBM binding z-score turn out when CGAACTAGGTCAAAGGACAGGGAAAGGCGACGTA was run?
Answer: 1.27

Question: Which PBM binding z-score does the source give for CCTACTGGGTCATTCAGAGGTCATTGATCATATG here?
Answer: 6.25

Question: Which PBM binding z-score does the source give for ATCTCTAGGTAAAGGTCAGTGAAAGATCGATAGA here?
Answer: 2.89

Question: CCCACTGGGCCATTCAGAGGTCATTGATCATATG was tested. Which PBM binding z-score did it give?
Answer: 4.02

Question: How did the PBM binding z-score turn out when CGAACTAGGTCAAAGGACACTGAAAGGCGACGTA was run?
Answer: 1.74

Question: With CCTACTGGGCCACTCAGAGGTCATTGATCATATG as the sequence, how does the PBM binding z-score read?
Answer: 4.06

Question: For CGAACTTGGTCACCAGGACAGTGAAGAGGTTGGA, which PBM binding z-score is on record?
Answer: 0.809

Question: How did the PBM binding z-score turn out when CTATGTAGGTTAAGGAGGTCATTCAGTTTGAAAG was run?
Answer: 6.83

Question: ATCGAAGGGTCGAAGGTGAGTATACCCACCCGAA was tested. Which PBM binding z-score did it give?
Answer: 1.66

Question: For AGAATGAGGTTACACGTAGATCAGGGAAGAAAGT, which PBM binding z-score is on record?
Answer: 1.67

Question: With CTCTGTAGGTTAAGGGGGTCATTCAGTTTGAAAG as the sequence, how does the PBM binding z-score read?
Answer: 7.66

Question: How did the PBM binding z-score turn out when CAAACTAGGTCACGAAAGGTCAAAATCGAATGAC was run?
Answer: 6.51

Question: For GCTTACGGGTCAAAGGTTACAGCATGAATAGAAT, which PBM binding z-score is on record?
Answer: 5.69

Question: With ATATGTACGTTAGGGTCATTCAGAAAGTAGGGAA as the sequence, how does the PBM binding z-score read?
Answer: 4.24
